# Assay results: PubChem BioAssay AID1416 (The Scripps Research Institute Molecular Screening Center, 2008)
# Screen size: about 220,000 compounds; about 370 (0.17%) were called active.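 Rule for the calls: active = inhibition above the mean inhibition of all tested compounds plus 3 SD, set separately per screening campaign (cut at about 2.9% in these data); inactive = the rest.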 The list comes from a sample in which actives are over-represented; it also holds similar structures and randomly drawn compounds.
# Target: Eukaryotic translation initiation factor 2-alpha kinase 3 (Homo sapiens) (UniProt Q9NZJ5)
# Experiment: block of dimerizer-induced PERK translation repression, primary screen, PERK inhibitor project, CHO PERK-DD cells, SEAP luminescence, HTS (AID 1416);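 note: PERK kinase domain activated by AP20187 dimerizer at 100 nM; 0% = DMSO with dimerizer and 100% = rapamycin at 8.4 µM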
# Conditions: CHO PERK-DD fusion, SEAP luminescence translation reporter; at 5.6 µM; stronger effect = higher value
# Chain of Eukaryotic translation initiation factor 2-alpha kinase 3 (Homo sapiens) (Q9NZJ5 whole entry, looked up, the tested form may be a part): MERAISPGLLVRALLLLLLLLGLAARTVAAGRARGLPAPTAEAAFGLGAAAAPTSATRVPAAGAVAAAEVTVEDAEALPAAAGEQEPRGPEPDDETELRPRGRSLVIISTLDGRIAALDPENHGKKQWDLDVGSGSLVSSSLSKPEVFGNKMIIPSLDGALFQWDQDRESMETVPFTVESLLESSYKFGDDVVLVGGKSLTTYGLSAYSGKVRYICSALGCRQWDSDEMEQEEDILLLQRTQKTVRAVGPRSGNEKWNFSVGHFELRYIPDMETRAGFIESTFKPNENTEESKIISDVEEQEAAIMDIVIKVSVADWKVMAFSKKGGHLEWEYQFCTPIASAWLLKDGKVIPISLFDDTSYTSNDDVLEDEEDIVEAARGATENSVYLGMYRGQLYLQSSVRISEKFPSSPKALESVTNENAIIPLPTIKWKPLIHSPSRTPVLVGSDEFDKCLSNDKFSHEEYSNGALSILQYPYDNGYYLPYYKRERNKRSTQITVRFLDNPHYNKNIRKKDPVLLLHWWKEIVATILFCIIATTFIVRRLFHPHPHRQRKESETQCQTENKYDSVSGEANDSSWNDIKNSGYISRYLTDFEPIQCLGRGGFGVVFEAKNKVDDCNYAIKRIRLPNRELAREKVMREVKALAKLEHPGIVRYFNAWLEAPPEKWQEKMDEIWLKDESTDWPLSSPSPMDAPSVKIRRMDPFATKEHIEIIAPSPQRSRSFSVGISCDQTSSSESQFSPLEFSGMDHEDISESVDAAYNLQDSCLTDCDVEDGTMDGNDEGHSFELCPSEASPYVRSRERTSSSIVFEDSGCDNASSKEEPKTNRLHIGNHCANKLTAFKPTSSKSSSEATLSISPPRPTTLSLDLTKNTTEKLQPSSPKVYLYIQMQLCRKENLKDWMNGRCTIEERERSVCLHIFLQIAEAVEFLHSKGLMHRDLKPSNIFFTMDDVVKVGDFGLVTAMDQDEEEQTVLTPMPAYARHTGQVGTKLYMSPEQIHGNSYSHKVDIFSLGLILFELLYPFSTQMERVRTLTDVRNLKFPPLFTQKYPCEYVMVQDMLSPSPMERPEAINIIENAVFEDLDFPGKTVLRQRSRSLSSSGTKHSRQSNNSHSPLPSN
row,Structure (SMILES),inhibition
1,COCCNC(=S)N1CCC(NC(=O)C23CC4CC(CC(C4)C2)C3)CC1,-0.41% (inactive)
2,O=C(c1cccc(S(=O)(=O)N2CCCC2)c1)N(Cc1ccco1)C1CCS(=O)(=O)C1 (configuration not stated),0.31% (inactive)
3,CC(=O)Nc1ccccc1NC(=O)c1cc(C)cc(C)c1,0.02% (inactive)
4,Cc1cccc(C(=O)Nc2ccc(C(=O)/C=C/c3cccs3)cc2)c1,-1.44% (inactive)
5,COc1ccc(N2C(=O)C(Cc3ccccc3)NC2=S)cc1 (configuration not stated),0.37% (inactive)
6,NC(=O)Cc1ccc2sc(-c3ccccc3)nc2c1,0% (inactive)
7,Nc1ccc(S(=O)(=O)Nc2nccc(/C=C/c3ccc(Br)s3)n2)cc1,1.17% (inactive)
8,COC(OC)c1ccnc(SCc2ccccc2Cl)n1,1.69% (inactive)
9,CCCCn1nc(C(=O)Nc2ccc(S(=O)(=O)Nc3ncccn3)cc2)c2ccccc2c1=O,0.72% (inactive)
10,CC(=O)c1cc2c(cc1NC(=O)CN1CCCCCC1)OCO2,-1.22% (inactive)
11,CCC(C)OC(=O)C(C)Oc1ccc(-c2ccccc2)cc1 (configuration not stated),-0.27% (inactive)
12,CCC(C)NCCOCCOc1ccc(Br)cc1C (configuration not stated),-0.24% (inactive)
13,Cc1ccc2cc(/C=N/NC(=O)[C@@H]3CCCN3)c(Cl)nc2c1,-0.87% (inactive)
14,Cc1cc(-c2n[nH]c(=S)n2-c2ccc(C)c(C)c2)no1,3.32% (active)
15,O=C(CN1CCN(S(=O)(=O)c2ccc3ccccc3c2)CC1)NC(=O)NC1CCCCC1,-1.71% (inactive)
16,Cn1nccc1NS(=O)(=O)c1ccc(F)cc1,0.14% (inactive)
17,COC(=O)CSc1nc2c(c(C3CC=CCC3)c1C#N)CCC2 (configuration not stated),0.22% (inactive)
18,CCN(CC)CCNc1ccc(Cl)cc1[N+](=O)[O-],-0.09% (inactive)
19,Cc1c(C(=O)N(Cc2ccccc2)Cc2cccnc2)cnn1-c1ccc(F)cc1,-0.72% (inactive)
20,CSc1ccc(NC(=O)/C=C/C(=O)O)cc1,0.87% (inactive)
21,O=C(CCNc1n[nH]c(=O)[nH]c1=O)N/N=C\c1ccc(Br)cc1,1.9% (inactive)

row,Structure (SMILES),inhibition
1,CCn1nc(C)c(CN2CCN(Cc3ccc(OC)c(C)c3C)C(CCO)C2)c1C (configuration not stated),-0.31% (inactive)
2,O=[N+]([O-])/C(N=Nc1ccccc1)=N\Nc1ccccc1,0.56% (inactive)
3,O=C(CN1CCc2ccccc21)NC(c1ccccc1)c1ccccc1,-0.59% (inactive)
4,CC(=O)NC(Cc1ccc(F)c(F)c1)C(=O)NC1CCN(C(=O)c2ccc(C)cc2)CC1 (configuration not stated),0.06% (inactive)
5,CCOC(=O)C1=C(C)N=C2c3ccccc3C(=O)C2C1c1ccc(Br)cc1 (configuration not stated),0.04% (inactive)
6,O=C(COC(=O)c1cnc(Cl)c(Cl)c1)NCc1ccco1,-0.25% (inactive)
7,COc1ccc([N+](=O)[O-])cc1N(CC(O)Cn1nnc2ccccc21)S(=O)(=O)c1ccc(C)cc1 (configuration not stated),-0.77% (inactive)
8,CCOc1cnc(C(=O)NNC(=O)c2ccccc2Br)o1,1.53% (inactive)
9,Cc1nn(CC2CC2)c(=O)n1N(C)c1ncc(C(F)(F)F)cc1Cl,1.31% (inactive)
10,O=C(CC1Nc2ccccc2NC1=O)Nc1ccccc1NC(=O)CC1Nc2ccccc2NC1=O (configuration not stated),0.97% (inactive)
11,O=C(C1CCCN1S(=O)(=O)c1ccc(Br)cc1)N1CCOCC1 (configuration not stated),1.24% (inactive)
12,COCc1c(C(=O)N/N=C/C2CC=CCC2)nnn1-c1nonc1N (configuration not stated),0.44% (inactive)
13,CC(=O)C1(C)N(O)C(C)(C)C(c2cccs2)=[N+]1[O-] (configuration not stated),0.19% (inactive)
14,CCOC(=O)Cc1cc(=O)[nH]c(=O)[nH]1,1.51% (inactive)
15,Cc1ccc(Oc2cnn(-c3ccccc3)c(=O)c2Br)cc1,2.99% (active)
16,CN(C)S(=O)(=O)N1CCN(c2ccc([N+](=O)[O-])cc2)CC1,0.53% (inactive)
17,O=[N+]([O-])c1ccc(NCCCO)c(C(F)(F)F)c1,0.52% (inactive)
18,CCOCCCNC(=O)C(=O)NCCCOCC,0.9% (inactive)
19,O=C(Nc1ccccc1)O/N=C1/CCCc2occc21,0.48% (inactive)
20,Cc1nn(-c2ccccc2)c(-n2cccc2)c1C(=O)O,0.88% (inactive)
21,S=c1[nH]nc(COc2ccccc2)n1-c1ccccc1,0.99% (inactive)

row,Structure (SMILES),inhibition
1,Cc1nc(CN2CCN(C(=O)CCc3nnc(Cc4c[nH]c5ccccc45)o3)CC2)cs1,0.14% (inactive)
2,CC(=O)c1ccc(NC(=O)CSC(=S)N2CCCC2)cc1,-0.15% (inactive)
3,CCOC(=O)CN1C(=O)N[C@@H](c2ccc(Br)cc2)C(C(C)=O)=C1C,0.08% (inactive)
4,O=S(=O)(NCC1OCCc2ccccc21)c1ccccc1 (configuration not stated),0.47% (inactive)
5,COc1cc(/C=N/NC(=O)Nc2ccccc2)ccc1OCCOc1ccccc1C,0.13% (inactive)
6,Cc1ccc(S(=O)(=O)N(Cc2ccc(Cl)cc2)c2ccccc2C(=O)NCc2cccnc2)cc1,-0.82% (inactive)
7,O=C(NNc1cc(Cl)cc(Cl)c1)c1c(F)cccc1Cl,0.97% (inactive)
8,CN(C)C(=O)c1cc(Br)ccc1Cl,2.54% (inactive)
9,O=C(c1ccco1)N1CCN(C(=O)C2CCCN(S(=O)(=O)c3cccc4nsnc34)C2)CC1 (configuration not stated),0.2% (inactive)
10,Cc1cccc(N2CCN(c3ccc(NC(=O)/C=C\C(=O)O)cc3)CC2)c1,0.1% (inactive)
11,COCc1c(C(=O)OCc2c(C)noc2C)oc2ccccc12,1.59% (inactive)
12,N#Cc1c(NCCO)ccc([N+](=O)[O-])c1NCCO,3.54% (active)
13,Cc1ccc2c(c1)NCC(C(=O)NC1CCC(C)CC1)O2 (configuration not stated),0.88% (inactive)
14,Cc1ccoc1C(=O)Nc1cccc(Oc2ccccc2)c1,-1% (inactive)
15,O=C(Nc1cccc(F)c1)N1C2CCC1CC(O)(c1cccnc1)C2 (configuration not stated),0.63% (inactive)
16,CCOC(=O)Cn1c(SC)nc2sc3c(c2c1=O)CC(C)(C)OC3,0.18% (inactive)
17,CCc1cc(CNC(=O)CC2C(=O)NCCN2CC2CCCCC2)on1 (configuration not stated),-0.53% (inactive)
18,Cc1ccc(S(=O)(=O)NCC(=O)N(CC(=O)NC(C)(C)C)Cc2cccs2)cc1,1.04% (inactive)
19,Cc1ccc(S(=O)(=O)Cc2cc(-c3ccc(Cl)cc3)no2)cc1,0.87% (inactive)
20,COc1ccc(C2c3c(C)nn(-c4ccccc4)c3NC(=O)N2c2ccccc2)cc1 (configuration not stated),-0.38% (inactive)
